Source: PubChem BioAssay (several laboratories)
TLR4-MyD88 BLA: TLR4-MyD88 interaction inhibition in cells; O00206+Q99836; HeLa CL3-4 TLR4/MyD88 BLA complementation, FRET ratio; inhibition, % at 8.4 µM; 200,000 tested, 0.18% active; AID 861; in the data active = inhibition above about 25%;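 note: 0% = vehicle and 100% = reference inhibitor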
NOD2 RIPK2 PPI: inhibitors of human NOD2-RIPK2 interaction. 360,000 tested, 0.38% active. inhibition, % at 4.98 µM. CHO BLA complementation NOD2-RIPK2, CCF4 ratio; in the data active = inhibition above about 21%;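 note: 0% = vehicle only and 100% = reference blocker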
GRK2 aptamer HTS: inhibitors of human GRK2 displacing RNA aptamer; P25098; bead flow cytometry, FAM-aptamer displacement from GRK2; inhibition of aptamer binding, % at 10 µM; 330,000 tested, 0.59% active; AID 488847;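 active = inhibition of aptamer binding above 40%, roughly 3 SD of noise, on plates passing a quality check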;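 note: median bead fluorescence of bound FAM aptamer so fluorescent compounds give negative values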
Target sequence (P25098 whole entry, looked up): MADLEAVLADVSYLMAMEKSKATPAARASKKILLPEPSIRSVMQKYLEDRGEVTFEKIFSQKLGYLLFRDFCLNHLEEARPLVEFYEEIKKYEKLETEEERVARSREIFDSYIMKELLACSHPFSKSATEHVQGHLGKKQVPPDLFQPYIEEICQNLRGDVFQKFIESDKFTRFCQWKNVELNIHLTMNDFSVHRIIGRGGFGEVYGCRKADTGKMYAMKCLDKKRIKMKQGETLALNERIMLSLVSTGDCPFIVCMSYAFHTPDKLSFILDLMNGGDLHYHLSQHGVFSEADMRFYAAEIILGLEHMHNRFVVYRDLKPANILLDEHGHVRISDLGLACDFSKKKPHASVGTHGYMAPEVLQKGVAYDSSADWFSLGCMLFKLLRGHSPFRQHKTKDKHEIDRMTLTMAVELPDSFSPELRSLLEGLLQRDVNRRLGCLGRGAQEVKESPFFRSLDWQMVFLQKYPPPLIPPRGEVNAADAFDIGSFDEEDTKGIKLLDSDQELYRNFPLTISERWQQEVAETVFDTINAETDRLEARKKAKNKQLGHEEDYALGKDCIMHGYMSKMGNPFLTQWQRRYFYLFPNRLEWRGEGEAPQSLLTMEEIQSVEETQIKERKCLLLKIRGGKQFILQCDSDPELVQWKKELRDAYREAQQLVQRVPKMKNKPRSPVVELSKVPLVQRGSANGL
TLR9-MyD88 inh: inhibitors of human TLR9-MyD88 binding | Q9NR96+Q99836 | CHO BLA complementation TLR9-MyD88, CCF4 FRET ratio | inhibition, % at 4.98 µM | 340,000 tested, 0.21% active | AID 504734;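 active = inhibition above the mean over all tested compounds plus 3 SD, cut at about 21% in these data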;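 note: 0% = DMSO only wells and 100% = clavulanate BLA inhibitor control wells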
ANO1 activ: activates or potentiates the mouse TMEM16A chloride channel; Q8BHY3; HEK293 TMEM16A/YFP-H148Q/I152L, iodide quench fluorescence; hits give low values; B-score at 10 µM; 340,000 tested, 0.3% active;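 active = fluorescence-ratio B-score plate-corrected deviation score at least 3 library SD below zero, with starting fluorescence score within 5 deviations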;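 note: channel opened by trigger with iodide after compound preincubation; score built on the fluorescence ratio of max minus min over baseline; more negative score means more quench and so TMEM16A activation or potentiation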
ANO1 block: blocks the mouse calcium-activated chloride channel TMEM16A | normalized B-score (activity score, 25-100; higher = stronger inhibition) at 10 µM | HEK293 TMEM16A/YFP iodide influx fluorescence, ionomycin | Q8BHY3 | 310,000 tested, 1.2% active;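 active = ratio plate-corrected score three or more library SD toward inhibition, starting fluorescence score within five deviations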;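 note: score derived from kinetic fluorescence span divided by baseline fluorescence per well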
* hit, by the source's call; i = inactive; nt = no result given. Rows were chosen to be rich in hits. Some 2.2% of all compounds tested hit in one or more screens of this group.

SMILES	TLR4-MyD88 BLA	NOD2 RIPK2 PPI	GRK2 aptamer HTS	TLR9-MyD88 inh	ANO1 activ	ANO1 block
COC(=O)c1ccc(NC(c2ccc(Cl)cc2)P(=O)(OC)OC)cc1 (stereo unspecified)	-3.0	-0.7	3.0	-5.3	i	i
CCOC(=O)c1c(NC(=O)C2C3C=CC(C3)C2(C)C(=O)O)sc2c1CCCC2 (stereo unspecified)	6.3	-5.6	64.0*	-13.1	i	i
CC/C(=N\NC(=O)c1ccc2c(c1)OCO2)C12CC3CC(CC(C3)C1)C2	-1.4	8.4	2.0	6.2	-6.11*	i
O=S(=O)(NCC1(N2CCOCC2)CCCCC1)c1ccc(Cl)cc1C(F)(F)F	nt	3.3	1.0	-6.2	-18*	i
O=c1c2ccccc2nnn1Cc1ccc(Br)cc1	-8.4	-0.9	2.0	1.5	i	i
CC(CC(=O)Nc1ncc([N+](=O)[O-])s1)c1ccccc1 (stereo unspecified)	-5.8	-10.4	2.0	8.6	i	100*
CCOc1ccc(Br)cc1/C(C)=N\NC1=NCCN1	11.4	-4.2	0.0	-7.2	i	100*
COc1ccc2oc3cc(NCCN(C)C)ccc3c(=O)c2c1	nt	-12.4	nt	nt	nt	nt
C=CCNC(=O)c1ccccc1NS(=O)(=O)c1ccc(OC)c(C(=O)N2CCOCC2)c1	nt	2.2	0.0	-0.2	i	i
CCc1nn(CC(=O)NCCCN2CCc3ccccc3C2)c(=O)c2cc3sccc3n12	-12.2	-4.3	0.0	3.6	i	100*
CCCn1nc([N+](=O)[O-])c(C(C#N)c2nc3ccccc3s2)c(Cl)c1=O (stereo unspecified)	-11.6	-6.5	1.0	8.1	i	100*
Cc1nn(C)c(C)c1Sc1ccc(Br)cc1	2.7	-5.6	0.0	-12.2	i	25*
FC(F)Sc1ccc(NC(=S)NCC2CCCCC2)cc1	7.8	-1.8	0.0	-1.7	i	100*
CN1CCN(NC(=O)c2ccc(Br)s2)CC1	nt	-6.7	0.0	-11.9	i	i
COc1ccc2cc(C(N)=O)c(=Nc3ccc(C)cc3)oc2c1	3.4	2.1	3.0	2.9	-7.75*	i
CCOc1ccc(NC(=O)c2ccco2)cc1	11.0	2.5	0.0	6.7	i	i
CCCc1nc(SCC(=O)NCC2CCCO2)c2c(=O)n(C)c(=O)n(C)c2n1 (stereo unspecified)	nt	-6.5	2.0	0.0	i	i
CC(OC(=O)c1cccc(S(=O)(=O)Nc2cccc(C(F)(F)F)c2)c1)C(=O)Nc1ccc2c(c1)OCCO2 (stereo unspecified)	8.6	-1.1	4.0	2.3	i	100*
Cc1ccc([C@H]2N[C@]3(CCCN(Cc4ccc(Br)cc4)C3=O)[C@H]3C(=O)N(Cc4ccccc4)C(=O)[C@@H]23)cc1	nt	-3.8	nt	14.7	nt	nt
CCCN(C)C[C@H]1OCc2cnnn2CCCC(=O)N([C@H](C)CO)C[C@@H]1C	nt	0.5	nt	nt	nt	nt
CCc1cc(C(=O)N2CCCC(C(=O)c3cccc4ccccc34)C2)n(C)n1 (stereo unspecified)	-18.3	-15.5	2.0	-3.9	i	25*
CCCCC1(C)OC(=O)C(=Cc2c[nH]c3ccccc23)C(=O)O1 (stereo unspecified)	-2.7	1.2	2.0	-10.2	i	i
OCC[C@@H]1C[C@H](O)[C@@H](O)[C@]2(OCc3ccc(CO)cc32)O1	nt	7.0	nt	nt	nt	nt
COCCNC(=O)C1(C)CCCN(Cc2cn(C)c3ccccc23)C1 (stereo unspecified)	nt	-7.9	nt	nt	nt	nt
Cn1nccc1C(=O)Nc1cc(Cl)ccc1Cl	nt	3.9	1.0	nt	i	i
COC(=O)c1ccc(CN(c2ccc(C(=O)O)c(O)c2)S(=O)(=O)c2ccc(Cl)c([N+](=O)[O-])c2)cc1	nt	-1.4	2.0	-15.1	i	100*
COc1ccc(-c2csc(NC(=O)CSc3nc(C)cs3)n2)cc1	-4.3	2.9	0.0	-2.9	i	i
COc1ccc(-c2noc(CCC(=O)N3CCN(c4ccc(C(F)(F)F)cc4)CC3)n2)cc1	nt	7.7	3.0	-8.5	nt	nt
